Consider 94 compounds from paper PMC4336329 (PLoS ONE, 2015).

Structures are written as SMILES. About 14,000 (4.5%) of roughly 310,000 compounds showed an effect of 50% or more. Effects have a minus sign here. The entries come from a sample that favours strong results as a whole.
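Note: peak tail current of the secondary pulse compared with the same well before compound.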

For the assay, the target named is human ether-à-go-go-related gene (hERG) potassium channel (human, UniProt Q12809). Put plainly: primary screen, population patch clamp on CHO cells stably expressing hERG; higher = less effect of the substance.
Sequence of human ether-à-go-go-related gene (hERG) potassium channel (Q12809 whole entry, looked up): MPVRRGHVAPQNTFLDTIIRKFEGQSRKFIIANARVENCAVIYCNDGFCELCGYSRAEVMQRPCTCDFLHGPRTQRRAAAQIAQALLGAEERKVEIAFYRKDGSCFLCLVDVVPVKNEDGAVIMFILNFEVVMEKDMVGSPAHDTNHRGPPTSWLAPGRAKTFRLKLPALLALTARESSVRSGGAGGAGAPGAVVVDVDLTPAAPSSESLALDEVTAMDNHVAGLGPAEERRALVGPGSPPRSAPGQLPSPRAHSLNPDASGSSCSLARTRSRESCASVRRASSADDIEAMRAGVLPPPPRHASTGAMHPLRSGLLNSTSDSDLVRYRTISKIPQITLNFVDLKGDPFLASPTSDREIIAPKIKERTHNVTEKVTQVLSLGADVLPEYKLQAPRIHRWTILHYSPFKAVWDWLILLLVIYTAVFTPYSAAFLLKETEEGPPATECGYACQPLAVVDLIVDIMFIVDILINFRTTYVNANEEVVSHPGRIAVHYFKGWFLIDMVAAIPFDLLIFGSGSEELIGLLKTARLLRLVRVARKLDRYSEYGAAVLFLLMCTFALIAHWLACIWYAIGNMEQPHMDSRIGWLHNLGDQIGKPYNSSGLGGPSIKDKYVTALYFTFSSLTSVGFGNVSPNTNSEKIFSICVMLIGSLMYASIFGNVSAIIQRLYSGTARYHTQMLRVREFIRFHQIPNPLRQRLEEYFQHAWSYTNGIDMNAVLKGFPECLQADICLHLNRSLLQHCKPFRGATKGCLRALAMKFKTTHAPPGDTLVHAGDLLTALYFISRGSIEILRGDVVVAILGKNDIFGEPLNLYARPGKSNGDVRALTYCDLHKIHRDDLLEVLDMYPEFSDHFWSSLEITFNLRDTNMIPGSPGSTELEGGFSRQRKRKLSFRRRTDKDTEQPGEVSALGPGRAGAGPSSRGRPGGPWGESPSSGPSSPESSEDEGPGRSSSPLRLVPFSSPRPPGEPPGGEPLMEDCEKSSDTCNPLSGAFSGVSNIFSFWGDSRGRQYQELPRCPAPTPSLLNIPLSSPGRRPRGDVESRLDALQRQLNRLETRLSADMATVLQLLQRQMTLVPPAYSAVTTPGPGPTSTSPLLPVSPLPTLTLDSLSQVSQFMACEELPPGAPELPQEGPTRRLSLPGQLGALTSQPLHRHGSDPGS
For the compound `COc1ccc(CN2CC3CC(C2)c2cccc(=O)n2C3)cc1OC` (stereo not shown), the “hERG current change (%, negative = inhibition) at 10uM” value worked out at -5.24%.
As for `O=C(NCCCN1CCOCC1)C(=O)N/N=C/c1ccccc1`, the “hERG current change (%, negative = inhibition) at 10uM” value is -20.2%.
On to `Cc1ccccc1OCc1n(CC(=O)OC2CC(C)CCC2C(C)C)c2ccccc2[n+]1C.[Cl-]` (stereo not shown), for which the “hERG current change (%, negative = inhibition) at 10uM” value is given as -72%.
The result for `CCOc1ccc(N(C)S(=O)(=O)c2ccc(-c3ccc(=O)[nH]n3)s2)cc1` reads -15.6%; that for `COc1ccc(N2CCN(CC(O)COc3ccc4c(c3)CCC4)CC2)cc1.Cl` (stereo not shown), -48.3%; that for `CCCCCN(C(=O)CCC(=O)OCC(=O)NCc1cccc(OC)c1)c1c(N)n(CCCC)c(=O)[nH]c1=O`, -0.375%.
The result for `COC(=O)/C(=C\Nc1ccc(Cl)cc1Cl)NC(=O)c1ccc(OC)cc1` reads 5.27%; that for `O=C(NCc1ccc(F)cc1)c1cc2ccccc2o1`, -13.4%.
Turning to `COCCCNC(=O)c1ccc(CS(=O)(=O)c2ccc(Br)cc2)o1`, the “hERG current change (%, negative = inhibition) at 10uM” value was -14.3%.
As for `CC(Sc1ccccc1)C(=O)Nc1ccc(N2CCOCC2)cc1` (stereo not shown), the figure is -7.09%.
For `COC(=O)C1N2C(=O)[C@@H](NC(=O)COc3ccccc3)[C@H]2SC1(C)C` (stereo partly shown), the “hERG current change (%, negative = inhibition) at 10uM” value is reported as -4.31%.
With `CC(=O)N1CCN(c2ccccc2NC(=O)c2ccc(Br)o2)CC1`, the “hERG current change (%, negative = inhibition) at 10uM” value is given as -54.4%.
Consider `CCC(=O)Nc1ccc(C(=O)N/N=C/c2ccccc2[N+](=O)[O-])cc1`, for which the “hERG current change (%, negative = inhibition) at 10uM” value is 14.1%.
The result for `O=C(Nc1ccccc1O)c1cccc(S(=O)(=O)N2CCOCC2)c1` reads 17.7%.
Take `COc1cc(C=Nc2c(C)cc(C)cc2C)ccc1OC(C)=O`: the “hERG current change (%, negative = inhibition) at 10uM” value was determined as 10.6%.
As for `O=C(Nc1ccc2c(c1)CCC2)c1ccccc1Br`, the figure is -12.9%; as for `COc1cc(C(=O)OCC(=O)NC(=O)C2CCCCC2)ccc1OC(F)F`, 15.8%; as for `Cc1cccc(CCNC(=O)CN(C)S(=O)(=O)c2cnc[nH]2)c1`, 4.07%.
In the case of `CC(=O)Nc1ccc(NC(=O)C(C)Sc2nnc(C3CC3)n2-c2ccccc2)cc1` (stereo not shown), the “hERG current change (%, negative = inhibition) at 10uM” value is reported as 8.37%.
For the compound `CC(C)(OC(=O)c1ccc(C(F)(F)F)cc1)c1cc2ccccc2c(=O)o1`, the “hERG current change (%, negative = inhibition) at 10uM” value was 14.6%.
As for `CCC(CC)c1nnc(NC(=O)C2CCN(C(=O)c3ccco3)CC2)s1`, the figure is 20.1%; as for `CCn1cc(C(=O)NCCc2ccccc2)c(=O)c2cc(S(=O)(=O)N(C)C)ccc21`, 7.05%.
For `O=C(COC(=O)c1ccccc1C(=O)N1CCN(c2ccccc2)CC1)Nc1ccc(F)cc1`, the “hERG current change (%, negative = inhibition) at 10uM” value stood at -21.6%.
For the compound `COC(=O)c1coc(-c2ccc(C)cc2)c1C(=O)OC`, the “hERG current change (%, negative = inhibition) at 10uM” value is 1.6%.
The result for `CCOC(=O)C1CCCN(CCC(=O)Nc2cc(C)ccc2C)C1.Cl` (stereo not shown) reads -67.2%; that for `O=C(N/N=C\c1cn[nH]c1-c1ccccc1)c1ccc([N+](=O)[O-])cc1`, -64.9%.
For `COc1cccc(CNCCc2ccccc2)c1OC.Cl`, the “hERG current change (%, negative = inhibition) at 10uM” value stood at 5.21%.
Take `COc1cc(C(=O)Nc2ccc(Br)cc2C(=O)c2ccccc2)cc(OC)c1OC`: the “hERG current change (%, negative = inhibition) at 10uM” value is on record as 12.4%.
Take `COc1ccc(CNCc2cc(OC)ccc2OC)cc1.O=C(O)C(=O)O`: the “hERG current change (%, negative = inhibition) at 10uM” value was determined as -30.3%.
As for `C=CCn1nc([N+](=O)[O-])nc1Sc1cccc2cccnc12`, the “hERG current change (%, negative = inhibition) at 10uM” value is listed as -2.55%.
The result for `CC(=O)Nc1ccc2c(COC(=O)CC3Sc4ccccc4NC3=O)cc(=O)oc2c1` (stereo not shown) reads -9.75%; that for `CCN(CC)CCC(c1ccc2c(c1)OCO2)c1c(OC)cc(OC)c2c(-c3ccccc3)cc(=O)oc12` (stereo not shown), -65.4%; that for `Cc1ccc(NC(=O)CN2CCN(Cc3ccccc3)CC2)cc1F`, -71.2%.
The result for `O=C(O)c1cccc([N+](=O)[O-])c1C(=O)Nc1cccc2ccccc12` reads 21.9%; that for `CCCNC(=O)c1ccc(N2CCC3(CC2)CC(c2cccc(Br)c2)=NO3)c(NC(=O)c2ccccc2)c1`, -0.8%; that for `O=C(Nc1ccc(N2CCCCC2)cc1)c1cccnc1`, 4.6%.
As for `CC(C)C[C@H]1CN=C(Nc2ccccc2)N1CCC1CCCCC1`, the figure is -61.5%.
For `Cc1ccccc1NC(=O)c1cccc(S(=O)(=O)Oc2ccc([N+](=O)[O-])cc2)c1`, the “hERG current change (%, negative = inhibition) at 10uM” value is -24.5%.
For the compound `CC(C)(C)c1cc(NCCCn2ccnc2)n2ncc(-c3ccccc3)c2n1`, the “hERG current change (%, negative = inhibition) at 10uM” value was -18%.
Regarding `CCOc1ccc(CCNC(=O)C(O)c2ccccc2)cc1` (stereo not shown), the “hERG current change (%, negative = inhibition) at 10uM” value is 4.11%.
The result for `Clc1cccc(-c2sc(Nc3ccccc3)n[n+]2-c2ccccc2)c1Cl.[Cl-]` reads 5.53%.
On to `Cn1cc(CNCCCn2ncc3ccccc32)c(-c2ccccc2F)n1`, for which the “hERG current change (%, negative = inhibition) at 10uM” value is -36.3%.
As for `CC1(C)C(C=C(Cl)Cl)C1C(=O)Nc1ccc([N+](=O)[O-])cc1` (stereo not shown), the figure is 18.9%.
As for `O=C(Nc1ccc2cn[nH]c2c1)c1ccc(S(=O)(=O)N2CCOCC2)cc1`, the figure is -19.7%; as for `COc1ccc(N2CCN(C(=O)c3oc4ccccc4c3C)CC2)cc1`, -31.9%.
The result for `COc1ccc(CN2C3CCCC2CC(NC(=O)Nc2ccccc2)C3)cc1` (stereo not shown) reads -74.1%.
With `O=C(Nc1cccc(-n2cnnn2)c1)c1cc(Cl)nc(Cl)c1`, the “hERG current change (%, negative = inhibition) at 10uM” value is -4.24%.
Take `Cc1nn(C)c(C)c1CCC(=O)N1CCCC(N2CCN(c3ccc(F)cc3)CC2)C1` (stereo not shown): the “hERG current change (%, negative = inhibition) at 10uM” value is -12.5%.
As for `COc1ccc(/C=C(\C#N)C(=O)OCC(=O)NCc2ccccc2Cl)cc1`, the figure is 6.86%; as for `CN(C)S(=O)(=O)c1cccc(COC(=O)CCNC(=O)c2ccc([N+](=O)[O-])cc2)c1`, -55.2%.
As for `NC(=O)CSc1nc2ccccc2c(=O)n1CCc1ccccc1`, the figure is 8.93%.
On to `COC(=O)c1ccc(N2CCOCC2)c(NC(=O)c2ccco2)c1`, for which the “hERG current change (%, negative = inhibition) at 10uM” value was 1.95%.
On to `CSCCC(NC(=O)COc1cccc2ccccc12)C(=O)O` (stereo not shown), for which the “hERG current change (%, negative = inhibition) at 10uM” value came to 0.83%.
As for `Cc1ccc(-c2c(C)n([O-])c3c([n+]2=O)CCCCC3)o1`, the figure is -1.3%.
The result for `O=C(C[n+]1ccccc1)N/N=C/c1ccc(C(=O)O)cc1.[Cl-]` reads 0.121%; that for `COc1cc(CCC(=O)OCc2ccccc2C#N)cc(OC)c1OC`, 7.42%.
Consider `CCOc1ccc(CNC(=O)c2ccc(Sc3ccc(C)cc3)c(NC(C)=O)c2)cc1OC`, for which the “hERG current change (%, negative = inhibition) at 10uM” value was -21.5%.
For the compound `Cl.OCCN(CCO)CC(O)COc1ccc2c(c1)OCO2` (stereo not shown), the “hERG current change (%, negative = inhibition) at 10uM” value is on record as 2.18%.
The result for `CN(C)S(=O)(=O)N1CCN(c2ccc(Cl)cc2)CC1` reads -14.4%; that for `O=c1c2ccccc2c2ccccc2c(=O)n1Cc1ccco1`, 3.47%; that for `Cc1nc2cc(C(=O)N3CCc4ccccc43)ccc2n1-c1ccc(F)c(F)c1`, -69.7%.
In the case of `Cc1ccc(S(=O)(=O)N(C)C)cc1NC(=O)COC(=O)CNC(=O)c1cccs1`, the “hERG current change (%, negative = inhibition) at 10uM” value is 14.5%.
As for `COc1ccc(OC)c(-c2nn(-c3ccccc3)cc2C(=O)NCC2CCCO2)c1` (stereo not shown), the figure is 2.13%; as for `CCOc1ccc(CN2CCN(Cc3cccn3-c3nccs3)CC2CCO)cc1` (stereo not shown), -76.1%.
As for `COC(=O)Nc1ncc(CN2C(=O)c3ccccc3C2=O)s1`, the figure is -23%; as for `Cc1cccc2cc(CN(Cc3cccnc3)C(=S)NCCCN(C)C)c(=O)[nH]c12`, 3.93%; as for `COc1ccccc1CCNC(=O)NC1CCCCC1`, -12.1%.
The result for `O=C1CC(c2ccccc2)CN1C(=O)c1cncc(Br)c1` (stereo not shown) reads 5.75%.
Regarding `CCOc1ccc(CNCCN2CCCC2)cc1.O=C(O)C(=O)O`, the “hERG current change (%, negative = inhibition) at 10uM” value is reported as -63.9%.
For the compound `Cl.NS(=O)(=O)c1ccc(CCNCc2ccccc2OCc2ccc(F)cc2)cc1`, the “hERG current change (%, negative = inhibition) at 10uM” value is reported as -74.5%.
As for `Cc1cccc(NC(=O)C(=O)C2C(=O)Nc3ccccc32)c1` (stereo not shown), the figure is 4.05%.
The result for `COc1ccc(SC[C@H](CC(C)C)N2CCN(C)CCC2=O)cc1` reads -36.3%.
In the case of `Cc1ccc(-c2ccc(C(=O)O)[nH]2)cc1`, the “hERG current change (%, negative = inhibition) at 10uM” value was -19.1%.
As for `CCN(CC)CCNCc1cc(Br)ccc1OCC(=O)NCc1ccccc1.Cl`, the figure is -83.2%.
The result for `O=C(O)C(=O)O.c1ccc(OCCOCCN2CCN(C(c3ccccc3)c3ccccc3)CC2)cc1` reads -72.7%; that for `CCN1CCN(C(c2cccc(OC)c2)c2sc3nc(C)nn3c2O)CC1` (stereo not shown), 19.7%.
The result for `Cc1nc2c(-c3ccccc3)c(C)nn2c(C)c1CC(=O)O` reads 5.02%.
As to `Cc1cccn2cc(CNc3ccccc3)nc12`, the “hERG current change (%, negative = inhibition) at 10uM” value is listed as -4.15%.
As for `CCC(=O)N(CCC(Cc1ccccc1)c1ccco1)Cc1ccco1` (stereo not shown), the figure is -1.81%.
As for `CCOC(=O)N1CCN(C(=O)c2oc(=O)c3ccccc3c2-c2ccc(C)cc2)CC1`, the figure is -31.4%; as for `CCCNC(=O)N1[C@H]2CC[C@@H]1C(C(=O)OC)=C(c1ccc(OC(F)(F)F)cc1)C2`, -27.4%.
Take `CCN(CC)S(=O)(=O)c1ccc(Cl)c(C(=O)NCc2ccccc2Cl)c1`: the “hERG current change (%, negative = inhibition) at 10uM” value amounted to -24.7%.
The result for `CN1CC(C(=O)c2ccc(F)cc2)C(c2ccc(F)cc2)C1` (stereo not shown) reads -30.2%.
The result for `O=C(CN1CCN(c2ccccn2)CC1)Nc1ccc(F)c(F)c1` reads -27.6%; that for `CN(CC1CCOCC1)C(=O)c1ccc2nc(Cc3cccc(Cl)c3)oc2c1`, -69.7%.
As for `Cc1c(Cl)cccc1NC(=S)N(Cc1ccco1)C(C)c1ccccn1` (stereo not shown), the figure is -11%; as for `CCCNC(=O)COc1coc(CN2CCN(C(=O)c3ccco3)CC2)cc1=O`, 3.56%; as for `CN(c1ccc(C(=O)N2CCCCC2)cc1)S(C)(=O)=O`, 10.6%.
For the compound `CCCCNC(=O)c1cc2c(=O)n3cccc(C)c3nc2n(Cc2ccncc2)c1=N`, the “hERG current change (%, negative = inhibition) at 10uM” value was -75.1%.
The result for `Cc1ccc(C2(O)CN(c3ccccc3C)C3=[N+]2CCS3)cc1.[Br-]` (stereo not shown) reads -28.1%; that for `COc1ccc(OC)c(-n2c(SCC(C)=O)nnc2-c2cccc(S(=O)(=O)N(C)C)c2)c1`, -16.9%; that for `O=C(CSc1cn(CC(=O)N2CCOCC2)c2ccccc12)N1CCOCC1`, 12.8%.
The result for `CCOC(=O)C1(Cc2cccc(OC)c2)CCN(Cc2ccc(OC)c(OC)c2)CC1` reads -68.8%.
The result for `CN(CC(=O)Nc1cc(S(=O)(=O)N2CCCC2)ccc1Cl)Cc1cccs1` reads -16%.
